This is an account of results in PubChem BioAssay (EPA / NIEHS).

Records with an inconclusive call do not appear. Activity calls are given as the source filed them. The calls were made as follows, unless noted: active = hit-call score of the fitted dose curve at least 0.9, where 1 is the maximum; inconclusive = response in the unintended direction; inactive = score below 0.9.

Assay [1] deals with sheep Cyclooxygenase-1 (Cox1), PTGS1 (gene 443551) (UniProt P05979). The experiment in a line: NVS_ENZ_oCOX1: NovaScreen (NVS) Enzymatic Assay for sheep Cyclooxygenase-1 (Cox1) (AID 2283239).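 Also: actives reduce cyclooxygenase activity so potencies are for inhibitors.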 A digest of the protocol: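 COX1 from ovine seminal vesicles, activity read colorimetrically about 0.66 h after dosing. Primary screen in duplicate at 25 uM; actives retested in concentration series; loss of signal fitted versus DMSO.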

Assay [2] addresses D(1A) dopamine receptor (Homo sapiens) (UniProt P21728). The assay is described as follows: NVS_GPCR_hDRD1: NovaScreen (NVS) G Protein-Coupled Receptor Assay for human Dopamine Receptor D1 (DRD1) (AID 2283269). A digest of the protocol: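 Cell-free competition with radioligand, filter-trapped and scintillation-counted 1 h post-dose, using HEK293-derived human D1 preparation. Duplicate single-point testing at 25 uM first, then concentration series for actives; DMSO served as baseline, loss-of-signal scored.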

For assay [3], the target named is Androgen Receptor/SRC-1 Co-activator, AR (gene 367) (UniProt P10275). The experiment in a line: OT_AR_ARSRC1_0960: Odyssey Thera (OT) 16-hour HEK293T Protein-Complementation Assay for Androgen Receptor/SRC-1 Co-activator (AID 2283353).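 Also: actives raise the signal above DMSO so potency reflects increased AR and SRC-1 complex.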 A digest of the protocol: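 Interaction of AR with SRC-1 was followed by YFP fragment complementation in HEK293T cells after 16 h of dosing. Gain of nuclear-over-cytoplasmic 488 nm fluorescence against DMSO controls defined activity.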

Assay [4] has the same target. The experiment in a line: OT_AR_ARSRC1_0480: Odyssey Thera (OT) 8-hour HEK293T Protein-Complementation Assay for Androgen Receptor/SRC-1 Co-activator (AID 2283354).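 Also: hits raise the complementation signal above DMSO so AC50 marks enhancers.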 A digest of the protocol: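 Measures AR/SRC-1 binding by Venus YFP fragment complementation in HEK293T stable lines at 8 h post-dose. Imaging quantifies the 488nm nucleus/cytoplasm ratio in ≥400 cells; DMSO defines baseline.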

Assay [5] addresses human Thyroid Receptor Alpha (TRa), THRA (gene 7067) (UniProt P10827). The assay is described as follows: NVS_NR_hTRa_Antagonist: NovaScreen (NVS) Nuclear Receptor Binding Assay for human Thyroid Receptor Alpha Antagonism (TRa) (AID 2283362).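 Also: activity is loss of signal relative to DMSO baseline.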 The gist of the method: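 Cell-free AlphaLISA chemiluminescent binding read 1 h after dosing, antagonist mode; signal loss versus DMSO baseline. Primary screen in duplicate at 25 uM, then concentration series for actives.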

The target in assay [6] is Agonist Androgen Response Element (ARE), AR (gene 367) (UniProt P10275). The experiment in a line: OT_AR_ARELUC_AG_1440: Odyssey Thera (OT) 24-hour CHO-K1 Luciferase Assay for Agonist Androgen Response Element (ARE) (AID 2283379). The gist of the method:
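Agonist mode, 24 h exposure in CHO-K1 ARE-luciferase cells; values reflect luminescence induction over vehicle.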

Assay [7] deals with AR (gene 367) (UniProt P10275). The experiment in a line: ACEA_AR_antagonist_80hr: ACEA Biosciences xCELLigence Real-Time Cell Analysis on Androgen Receptor Antagonism for Proliferation (AID 2283787).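 Also: 22Rv1 human prostate cancer cells with growth followed by electrical impedance; hits lower the impedance growth signal relative to DMSO.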 The gist of the method: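 Growth-kinetic antagonist readout in 22Rv1 cells, taken 80 h after continuous compound exposure. Activity fitted as signal loss relative to DMSO negative control.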

Assay [8] deals with Nucleoli Translocation, AR (gene 367) (UniProt P10275). The assay is described as follows: UPITT_HCI_U2OS_AR_TIF2_Nucleoli_Agonist: University of Pittsburgh U2OS Androgen Receptor-Transcriptional Intermediary Factor 2 (AR-TIF2) Agonism High Content Imaging Assay for Nucleoli Translocation (AID 2283998). A digest of the protocol:
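U2OS cells expressing RFP-tagged human AR and GFP-tagged TIF2; red fluorescence in nucleoli quantified by high-content imaging. Primary screen at 20 uM final (0.2% DMSO); concentration-response 0.195–50 uM (0.5% DMSO), fitted upward versus DMSO.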

Assay [9] has as its target Ratio of Nucleoli Translocation and Cytoplasm, AR (gene 367) (UniProt P10275). The assay is described as follows: UPITT_HCI_U2OS_AR_TIF2_Nucleoli_Cytoplasm_Ratio_Antagonist: University of Pittsburgh U2OS Androgen Receptor-Transcriptional Intermediary Factor 2 (AR-TIF2) Antagonism High Content Imaging Assay for Ratio of Nucleoli Translocation and Cytoplasm (AID 2283999).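 Also: antagonists lower the DHT-driven ratio of nucleolar to cytoplasmic red signal.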 A digest of the protocol: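 High-content imaging quantifies the red nucleolar:cytoplasmic fluorescence ratio in U2OS cells with AR-RFP and TIF2-GFP. Final concentrations are 20 uM (screen) or 0.195–50 uM (dose response), analysed against DHT as baseline.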

Assay [10] has the same target. The assay is described as follows: UPITT_HCI_U2OS_AR_TIF2_Nucleoli_Cytoplasm_Ratio_Agonist: University of Pittsburgh U2OS Androgen Receptor-Transcriptional Intermediary Factor 2 (AR-TIF2) Agonism High Content Imaging Assay for Ratio of Nucleoli Translocation and Cytoplasm (AID 2284000).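 Also: hits raise the red nucleolar to cytoplasm ratio above vehicle.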 A digest of the protocol:
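Read-out first: nucleolar-to-cytoplasm ratio of red (AR-RFP) signal, quantified by high-content imaging in U2OS cells co-expressing TIF2-GFP. Activity is scored as signal increase over DMSO. Single-point screening used 20 uM final (0.2% DMSO).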

Assay [11] is described as follows: CCTE_Deisenroth_5AR_NBTE_donor: CCTE's 5alpha-reductase NanoBRET Target Engagement Assay […], Deisenroth Lab (AID 2284319; active = hit-call score of the fitted dose curve at least 0.9, where 1 is the maximum; inactive = score below 0.9). Conditions: actives raise or lower the signal. A digest of the protocol:
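HEK293T cells were reverse transfected with an SRD5A2-NanoLuc vector for 20 h, exposed to test chemical (8 points, 10 nM - 29.9 uM) for 3 h, then testosterone tracer for 2 h more. Donor luminescence (460 nm) was read; bidirectional fit versus DMSO.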

A short description of assay [12]: CCTE_Deisenroth_5AR_NBTE_acceptor: CCTE's 5alpha-reductase NanoBRET Target Engagement Assay - Autofluorescence Screen, Deisenroth Lab (AID 2284321; active = hit-call score of the fitted dose curve at least 0.9, where 1 is the maximum; inactive = score below 0.9;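 also: compound fluorescence in the acceptor channel under 460 nm excitation flags autofluorescence artifacts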). As to conditions: actives raise or lower the signal. The gist of the method: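 Autofluorescence counter-screen: chemicals at an assumed nominal 100 uM in DMSO were scanned in three independent runs with 460 nm excitation. Gain or loss of acceptor signal was fitted bidirectionally against DMSO.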

The subject of assay [13] is SRD5A2 (gene 6716). The assay is described as follows: CCTE_Deisenroth_5AR_NBTE_ratio: CCTE's 5alpha-reductase NanoBRET Target Engagement Assay - Ratio, Deisenroth Lab (AID 2284322; active = hit-call score of the fitted dose curve at least 0.9, where 1 is the maximum; inactive = score below 0.9). As to conditions: actives raise or lower the signal. The gist of the method:
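Reverse-transfect HEK293T with pNLF1-C-SRD5A2, express 20 h. Pre-incubate cells with chemical 3 h (8-point series, 10 nM - 29.9 uM, duplicate). Add testosterone tracer, 2 h more. Add substrate/inhibitor, read donor and acceptor emission.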
Background: BRET reads energy transfer from a luciferase to a nearby fluorophore.

The target of assay [14] is Estrogen receptor (Homo sapiens) (UniProt P03372). The assay is described as follows: OT_ER_ERaERa_1440: Odyssey Thera (OT) 24-hour HEK293T Protein-Complementation Assay for Estrogen Receptor-alpha/-alpha Homodimer (AID 2283349).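 Also: hits raise fluorescence above DMSO for agonists and antagonists alike.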 The gist of the method: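 Protein-fragment complementation between two human ERα ligand-binding domains (aa 310-547) in stably transfected HEK293T cells was monitored after 24 h treatment, using fluorescence intensity relative to vehicle controls.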

Assay [15] shares this target. The experiment in a line: OT_ER_ERaERa_0480: Odyssey Thera (OT) 8-hour HEK293T Protein-Complementation Assay for Estrogen Receptor-alpha/-alpha Homodimer (AID 2283351).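 Also: rise in fluorescence from reassembled reporter fragments on ERα LBD homodimer in nucleus or whole cell.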 A digest of the protocol:
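Binding reporter in which dimerisation of ERα LBD (aa 310-547) fusions reconstitutes a fluorescent reporter in HEK293T cells. Compounds incubated 8 h; mean fluorescence intensity increase versus DMSO scored.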

The target is the same in assay [16]. The assay is described as follows: OT_ERa_GFPERaERE_0480: Odyssey Thera (OT) 8-hour HeLa Transcription Induction Assay for Estrogen Receptor (AID 2283381; active = hit-call score of the fitted dose curve at least 0.9, where 1 is the maximum; inactive = score below 0.9). The gist of the method:
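Cells (HeLa) receive compound; after 8 h, reporter fluorescence is imaged and quantified by high-content analysis. Gain-of-signal relative to DMSO gives the endpoint.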

For assay [17] the target is unchanged. The experiment in a line: OT_ERa_GFPERaERE_0120: Odyssey Thera (OT) 2-hour HeLa Transcription Induction Assay for Estrogen Receptor (AID 2283382). The gist of the method: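 Measures ESR1 pathway reporter gain-of-signal in HeLa cells after a 2-hour treatment, detected as fluorescent protein induction by microscopy, DMSO as baseline.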
Assay [18] can be described thus: CEETOX_H295R_OHPREG: CeeTox H295R High-throughput Steroidogenesis Assay for OH-Pregnenolone (OHPREG) (AID 2283434; active = hit-call score of the fitted dose curve at least 0.9, where 1 is the maximum; inactive = score below 0.9). Conditions: actives raise or lower the signal. A digest of the protocol: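 Hormone levels in spent medium were measured by tandem mass spectrometry following liquid-liquid extraction. Cells (H295R) had been forskolin-stimulated (10 uM, 48 h) before a 48 h chemical exposure at 0.1% DMSO, with activity fitted in both directions against DMSO.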

Assay [19] can be described thus: CEETOX_H295R_OHPROG: CeeTox H295R High-throughput Steroidogenesis Assay for OH-Progesterone (OHPROG) (AID 2283435; active = hit-call score of the fitted dose curve at least 0.9, where 1 is the maximum; inactive = score below 0.9;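 as to AC50: human adrenal H295R cells primed 48 h with 10 µM forskolin; 17alpha-hydroxyprogesterone secreted into medium measured by HPLC-MS/MS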). As to conditions: actives raise or lower the signal. The gist of the method:
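Secreted 17alpha-hydroxyprogesterone is read by tandem MS from media of forskolin-primed H295R cells dosed with chemical for 48 h. Activity is fitted in both directions against DMSO baseline; cytotoxic concentrations are re-tested diluted.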

Assay [20] is described as follows: CEETOX_H295R_PROG: CeeTox H295R High-throughput Steroidogenesis Assay for Progesterone (PROG) (AID 2283442; active = hit-call score of the fitted dose curve at least 0.9, where 1 is the maximum; inactive = score below 0.9;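 as to AC50: human H295R adrenal cells primed with 10 µM forskolin before dosing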). Conditions: actives raise or lower the signal. A digest of the protocol:
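H295R adrenal cells prestimulated 48 h with 10 uM forskolin, then exposed 48 h to test chemical in 0.1% DMSO. Progesterone in medium quantified by HPLC-MS/MS after MTBE extraction; viability checked by MTT in same wells.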

Sequence of human Thyroid Receptor Alpha (TRa), THRA (gene 7067) (P10827 whole entry, looked up): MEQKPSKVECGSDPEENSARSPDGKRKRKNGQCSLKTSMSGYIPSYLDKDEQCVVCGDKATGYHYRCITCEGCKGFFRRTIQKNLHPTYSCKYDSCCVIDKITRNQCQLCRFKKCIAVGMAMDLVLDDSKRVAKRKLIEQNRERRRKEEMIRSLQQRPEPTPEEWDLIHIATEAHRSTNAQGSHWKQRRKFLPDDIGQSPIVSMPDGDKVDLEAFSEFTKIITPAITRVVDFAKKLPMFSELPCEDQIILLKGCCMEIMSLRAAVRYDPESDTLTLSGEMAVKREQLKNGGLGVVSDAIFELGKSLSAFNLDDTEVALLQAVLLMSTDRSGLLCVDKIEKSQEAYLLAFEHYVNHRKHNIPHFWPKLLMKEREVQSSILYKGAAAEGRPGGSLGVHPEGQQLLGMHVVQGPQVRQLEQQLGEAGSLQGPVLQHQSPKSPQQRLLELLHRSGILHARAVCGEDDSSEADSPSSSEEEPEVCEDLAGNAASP
Sequence of Ratio of Nucleoli Translocation and Cytoplasm, AR (gene 367) (P10275 whole entry, looked up): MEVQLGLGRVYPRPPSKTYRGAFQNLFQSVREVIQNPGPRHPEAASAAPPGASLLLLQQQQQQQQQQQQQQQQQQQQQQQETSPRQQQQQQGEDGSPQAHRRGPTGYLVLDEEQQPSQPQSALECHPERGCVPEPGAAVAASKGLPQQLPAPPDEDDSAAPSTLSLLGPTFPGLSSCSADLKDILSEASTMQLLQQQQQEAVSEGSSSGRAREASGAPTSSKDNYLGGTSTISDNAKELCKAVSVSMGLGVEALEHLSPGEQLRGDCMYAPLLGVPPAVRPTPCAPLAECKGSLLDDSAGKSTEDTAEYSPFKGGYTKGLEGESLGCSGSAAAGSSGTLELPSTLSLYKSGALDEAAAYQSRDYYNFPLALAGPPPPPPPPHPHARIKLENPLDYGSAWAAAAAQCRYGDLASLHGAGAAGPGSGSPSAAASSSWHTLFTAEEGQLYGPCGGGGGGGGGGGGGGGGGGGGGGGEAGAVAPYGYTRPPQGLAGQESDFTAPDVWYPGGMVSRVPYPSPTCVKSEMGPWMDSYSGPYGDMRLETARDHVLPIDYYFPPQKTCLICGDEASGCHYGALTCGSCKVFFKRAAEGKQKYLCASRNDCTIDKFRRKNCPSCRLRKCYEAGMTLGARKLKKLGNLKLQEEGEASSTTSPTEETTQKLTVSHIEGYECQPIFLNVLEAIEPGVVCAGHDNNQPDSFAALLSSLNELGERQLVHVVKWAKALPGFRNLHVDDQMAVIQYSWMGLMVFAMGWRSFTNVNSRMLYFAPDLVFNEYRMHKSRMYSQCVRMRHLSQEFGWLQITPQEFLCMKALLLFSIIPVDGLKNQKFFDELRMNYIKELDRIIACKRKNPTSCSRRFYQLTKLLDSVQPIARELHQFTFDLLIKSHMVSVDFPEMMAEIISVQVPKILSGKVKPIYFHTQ
Sequence of AR (gene 367) (P10275 whole entry, looked up): as above
Sequence of Nucleoli Translocation, AR (gene 367) (P10275 whole entry, looked up): as above
Sequence of Agonist Androgen Response Element (ARE), AR (gene 367) (P10275 whole entry, looked up): as above
Sequence of Androgen Receptor/SRC-1 Co-activator, AR (gene 367) (P10275 whole entry, looked up, the tested form may be a part): as the sequence (P10275 whole entry, looked up) above
Sequence of Estrogen receptor (Homo sapiens) (P03372 whole entry, looked up, the tested form may be a part): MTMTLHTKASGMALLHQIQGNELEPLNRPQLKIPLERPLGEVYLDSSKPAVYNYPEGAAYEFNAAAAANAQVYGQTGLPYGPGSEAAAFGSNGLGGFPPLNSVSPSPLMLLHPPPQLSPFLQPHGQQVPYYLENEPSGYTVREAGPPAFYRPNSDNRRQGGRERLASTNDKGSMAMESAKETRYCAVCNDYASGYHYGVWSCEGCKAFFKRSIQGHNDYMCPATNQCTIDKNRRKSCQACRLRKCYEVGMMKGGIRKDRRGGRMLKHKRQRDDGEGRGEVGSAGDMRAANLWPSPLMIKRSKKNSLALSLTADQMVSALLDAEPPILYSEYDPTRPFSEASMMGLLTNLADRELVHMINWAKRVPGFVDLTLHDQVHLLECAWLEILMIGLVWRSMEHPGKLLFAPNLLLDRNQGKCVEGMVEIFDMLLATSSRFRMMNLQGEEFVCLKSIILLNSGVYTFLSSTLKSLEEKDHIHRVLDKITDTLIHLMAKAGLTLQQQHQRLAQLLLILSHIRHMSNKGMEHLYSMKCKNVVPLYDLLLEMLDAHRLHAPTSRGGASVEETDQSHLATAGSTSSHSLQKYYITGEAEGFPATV
Sequence of sheep Cyclooxygenase-1 (Cox1), PTGS1 (gene 443551) (P05979 whole entry, looked up): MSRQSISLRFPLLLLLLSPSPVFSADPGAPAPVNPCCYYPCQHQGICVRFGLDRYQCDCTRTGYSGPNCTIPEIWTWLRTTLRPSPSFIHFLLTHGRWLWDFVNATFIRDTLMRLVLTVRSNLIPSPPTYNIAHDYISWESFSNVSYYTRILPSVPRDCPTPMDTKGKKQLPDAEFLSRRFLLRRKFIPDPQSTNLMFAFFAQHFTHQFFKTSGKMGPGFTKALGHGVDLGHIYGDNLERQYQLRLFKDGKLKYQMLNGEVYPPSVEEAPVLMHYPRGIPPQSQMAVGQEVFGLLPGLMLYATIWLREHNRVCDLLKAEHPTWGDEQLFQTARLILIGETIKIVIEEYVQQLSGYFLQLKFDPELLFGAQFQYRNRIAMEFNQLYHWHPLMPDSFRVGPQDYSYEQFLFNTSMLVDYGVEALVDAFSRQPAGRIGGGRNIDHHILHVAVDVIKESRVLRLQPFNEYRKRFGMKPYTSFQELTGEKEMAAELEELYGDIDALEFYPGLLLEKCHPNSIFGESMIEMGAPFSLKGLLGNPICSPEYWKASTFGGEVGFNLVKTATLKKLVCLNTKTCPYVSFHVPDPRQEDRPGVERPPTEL
Sequence of D(1A) dopamine receptor (Homo sapiens) (P21728 whole entry, looked up): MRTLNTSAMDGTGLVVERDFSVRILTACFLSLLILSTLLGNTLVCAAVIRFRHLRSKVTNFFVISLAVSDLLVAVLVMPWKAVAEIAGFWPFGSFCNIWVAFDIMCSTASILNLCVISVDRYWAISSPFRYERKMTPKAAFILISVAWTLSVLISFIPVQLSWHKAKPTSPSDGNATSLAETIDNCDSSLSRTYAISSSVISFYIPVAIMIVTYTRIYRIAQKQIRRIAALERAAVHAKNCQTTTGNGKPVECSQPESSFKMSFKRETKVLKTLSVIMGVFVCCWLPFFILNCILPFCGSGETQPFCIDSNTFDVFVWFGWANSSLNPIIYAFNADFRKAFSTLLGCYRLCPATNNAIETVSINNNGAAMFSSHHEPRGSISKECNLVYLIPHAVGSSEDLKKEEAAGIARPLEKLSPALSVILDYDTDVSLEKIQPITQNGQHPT

As for `COC(=O)c1ccccc1`, the call in assay [1] was inactive.

In the case of `CN(C)CCC(c1ccc(Cl)cc1)c1ccccn1` (stereo not drawn), the AC50 – broadly, the midpoint of the concentration-response curve, whichever way the signal moves – in [2] was 12.1 µM (active).

`CC(C)CC(=O)O`: the AC50 in assay [1] was 25 µM (active).

On to `CCCCCCCCCCCCCCCCCC[N+](C)(C)C`, for which, in [2], the AC50 was 2.53 µM (active).

For `Cc1cc(C)c(S(=O)(=O)O)cc1N=Nc1cc(S(=O)(=O)O)c2ccccc2c1O`, the call in assay [3], in assay [4], in [6], in assay [7], in assay [8] and in assay [9] was inactive. For the same molecule, in assay [10], the result was inactive. For the same molecule, the AC50 in [5] is 29.5 µM (active).

As to `CC1=NN(c2cc(Cl)c(S(=O)(=O)O)cc2Cl)C(=O)C1N=Nc1ccc(S(=O)(=O)O)cc1` (stereo not drawn), the call in [5], in assay [11] and in assay [12] was inactive. Besides, in assay [13], the AC50 is 10 µM (active).

On to `CCCCCCC1CCC(=O)O1` (stereo not drawn), for which the result in assay [14], in assay [15], in assay [16] and in assay [17] was inactive.

Take `O=C(c1ccccc1)c1ccccc1O`: the call in [3], in [4], in [6], in assay [7], in assay [8] and in assay [9] was inactive. For the same molecule, the outcome in assay [10] was inactive.

As for `C=C1CC[C@H]2C[C@@H]1C2(C)C`, the molecule was called inactive in [14], in assay [15], in assay [5], in assay [16] and in assay [17].

As for `Cc1cc(O)cc(C)c1Cl`, the call in [18] and in [20] was inactive. Further, in assay [19], the AC50 is 13.8 µM (active).

`CO[Si](CCCNCCN)(OC)OC`: the result in assay [3], in [4], in assay [6], in assay [7], in [8] and in assay [9] was inactive. In addition, the outcome in assay [10] was inactive.

For the molecule `O=C(O)c1ccccc1C(=O)O`, the call in assay [14], in [15], in assay [16] and in assay [17] was inactive.

Regarding `CCCCOC(=O)COc1ccc(Cl)cc1Cl`, the result in [18] and in assay [20] was inactive. In addition, the AC50 in assay [19] was 74.6 µM (active).

For `c1ccc(CNc2ncnc3nc[nH]c23)cc1`, the molecule was classed as inactive in assay [18] and in assay [19]. In addition, the AC50 in assay [20] was 21.9 µM (active).

As for `CCCCCC[C@@H](O)C/C=C\CCCCCCCC(=O)O`, the call in assay [11], in assay [12] and in assay [13] was inactive.

In the case of `Cc1cc2nc3c(=O)[nH]c(=O)nc-3n(C[C@H](O)[C@H](O)[C@H](O)CO)c2cc1C`, the outcome in [11] and in [12] was inactive. In assay [13], the AC50 was 27.1 µM (active).
